# Measured values taken from PubChem BioAssay AID1347076 (National Center for Advancing Translational Sciences (NCATS), 2019).
# The campaign covered roughly 400,000 compounds. About 13,000 (3.2%) were called active. Roughly 18% stayed inconclusive and do not appear here. For the sample, actives were picked, then their nearest neighbours and some compounds at random. A number with no mark means an inactive call. Calls come from the whole dose curve; as a rule, active = well fitted cell-killing curve with a large enough effect; inconclusive = small, poorly fitted or top-dose-only effect, or effect the other way; inactive = flat fitted curve, though single readings scatter.
# Assay: qHTS assay for MDR1-selective chemotherapeutics: Primary screen using the drug-selected MDR subline cells KB-V1; note: nearly all actives have a fitted effect of over 60% in size
# Settings: KB-V1 MDR cells viability, CellTiter-Glo, 72 h; series mostly up to 46.1 µM; activity change, negative = cytotoxicity: at the top concentration
# Summary of the method: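 KB-V1 cells (P-gp-expressing MDR subline of KB-3-1) in phenol-red-free DMEM with 10% FBS were exposed to library compounds over a concentration series for 72 h at 37 degrees C. Viability read by CellTiter-Glo luminescence; concentration-effect curves fitted after normalization.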
# % is set by controls: 0 for no effect and ±100 for the full control effect; potency is the fitted concentration of half-maximal effect.
Structure (SMILES),"activity change, negative = cytotoxicity [%]",Potency
CCOc1cc(C2C(C(=O)OC)=C(C)NC3=C2C(=O)c2ccccc23)ccc1O (stereo not drawn),0.212,
CN(C)c1ccnc2sc3c(=O)n(Cc4ccccc4)cnc3c12,,8.2 µM (active)
CC(C)CC1C(=O)N(Cc2cn(CC3CCCCC3)nn2)CCS(=O)(=O)N1Cc1ccc(-c2ccc(Cl)cc2)cc1 (stereo not drawn),-22.9,
Cc1ccc(CC2CC(=O)N(c3nc(C)cc(C)n3)C2=O)cc1 (stereo not drawn),-11.3,
Fc1ccccc1COc1cccc2cccnc12,-13.5,
Cn1c(=O)n(C)c2cc(/C=N/NC(=O)c3cccc(Br)c3)ccc21,-0.491,
CSc1nc(Nc2ccc(F)cc2)cc(-c2ccccc2)n1,2.43,
Cc1ccccc1Nc1nc(N)nc(CSc2ccccc2)n1,-12.7,
O=C(OCC(=O)N1CCCCCC1)c1ccc(Br)c(S(=O)(=O)N2CCOCC2)c1,-25,
Cc1ccc(CNC(=O)CSc2c3c(nc4cc(Cl)ccc24)CCCC3)cc1,6.96,
O=C(Nc1ccccc1)c1ccc(NC(=O)c2cccs2)cc1,0,
Cc1ccc(C=O)cc1Cl,-14.5,
CC(C)CCn1c(CN(C)Cc2ccccc2)nc2c1c(=O)n(C)c(=O)n2C,,9.2 µM (active)
CCOC(=O)c1c(C)[nH]c(C)c1S(=O)(=O)N1CCC(C(=O)Nc2ccc(C)c(Cl)c2)CC1,0,
CCCC(=O)Nc1cc(OCC)c(NC(=O)NC2CCCCC2)cc1OCC,-2.62,
Cc1nn2c(=O)cc(COC(=O)CNC(=O)c3ccc(F)cc3)nc2s1,28.8,
COC(=O)c1ccc2nc(-c3ccc(C)cc3)c(Cc3ccc(OC)cc3C)n2c1,-24.1,
CCOC(=O)c1ccc(-c2ccc(C(=O)Nc3cccnc3)o2)cc1,-20.6,
O=C(NCc1ccccc1)C1c2ccccc2OCC(=O)N1C1CC1 (stereo not drawn),10.6,
COCCNc1ncnc2c1ncn2[C@H]1CN(Cc2ccc(OC)cc2)C[C@@H](CO)O1,3.06,
O=c1c([N+](=O)[O-])cc(C(F)(F)F)cn1Cc1cccc(Cl)c1,,18.4 µM (active)
C=CCNC(=O)c1ccc2nc(-c3ccco3)c(-c3ccco3)nc2c1,-3.16,
O=C(OCc1ccc(-c2ccccc2)cc1)c1cccc(O)c1,-18,
O=C(COC(=O)c1ccc(S(=O)(=O)N2CCCCCC2)cc1)Nc1ccccc1C(F)(F)F,22.5,
CCc1nc2c(=O)[nH]cnc2o1,19.1,

Structure (SMILES),"activity change, negative = cytotoxicity [%]",Potency
CCn1c(SCC(=O)Nc2ccc(C)cc2)nc2nc3c(cc2c1=O)CCCC3,,0.651 µM (active)
CCN(CC(=O)Nc1ccc(OC)cc1)C(=O)c1ccc(Cl)c(S(=O)(=O)N2CCCC2)c1,18.1,
CC1CC(C)CN(C(=O)CSc2nnc(CSc3ncccn3)n2C)C1 (stereo not drawn),1.6,
Cc1ccc(-n2c(C)cc(/C=N/Nc3ccc([N+](=O)[O-])cn3)c2C)c(C)c1,-22.1,
CC1(C(=O)NCc2ccco2)Cc2c(-c3ccc4c(c3)OCO4)ccnc2O1 (stereo not drawn),,2.59 µM (active)
COCCCN1C(=O)C(CC(=O)NCc2cccs2)CC(C(=O)N2CCOCC2)=C1C (stereo not drawn),0,
CCN(CC)C(=O)C1=C(C)N(Cc2ccc(F)cc2)C(=O)C(CC(=O)NC2CCCC2)C1 (stereo not drawn),0,
O=C(CCn1c(=O)c2ccccc2n(Cc2ccc(Cl)cc2)c1=O)NCc1ccc2c(c1)OCO2,-6.5,
COc1ccc(/C=C(\C#N)c2c[nH]c3ccccc23)cc1,,1.3 µM (active)
CC(=O)c1ccc(NC(=O)c2sc3nc4n(c(=O)c3c2C)CCCCC4)cc1,,18.4 µM (active)
O=C(CN1CCN(c2ccc(F)cc2)CC1)Nc1ccccc1,-0.53,
Cc1ccccc1S(=O)(=O)N1[C@@H](c2cccc(Cl)c2)C(C(=O)OC(C)(C)C)=CC[C@H]1c1ccc(Cl)cc1,0,
Cc1ccc(S(=O)(=O)N2CC3C(=O)C[C@@H](c4ccccc4Cl)N(S(=O)(=O)c4ccc(C)cc4)C3CC2c2ccccc2)cc1 (stereo partly drawn),-27.9,
C=CCn1c(C)cc(C2=NNC(=NCC)SC2)c1C,0,
Cc1cc(Cl)ccc1OCCCC(=O)NCc1ccncc1,,16.4 µM (active)
CCOC(=O)c1ccc(NC(=O)C2CC(=O)NC(=Nc3ccc(C)c(C)c3)S2)cc1 (stereo not drawn),0,
COc1cc(/C=N/NC(=O)Nc2ccccc2)ccc1OCCOc1ccccc1C,,2.31 µM (active)
C=CCOc1cccc(C2C(C(=O)c3ccc(C)o3)=C(O)C(=O)N2CCN2CCOCC2)c1 (stereo not drawn),-32.9,
Cc1nc2c(-c3ccccc3)c(C)nn2c(C)c1CCC(=O)NCCc1ccccc1,-0.983,
CCCCn1nnnc1C(c1ccccc1)N1CCN(c2ccccc2OC)CC1 (stereo not drawn),-12.7,
Cn1ccc(NC(=O)Nc2ccc(Cl)cc2)n1,4.41,
CC1(C(=O)O)CCN1C(=O)/C=C/c1ccccc1 (stereo not drawn),3.25,
CCc1cc(=O)oc2cc(OCC(=O)N3CCCc4ccccc43)ccc12,-23.3,
COc1cccc(CC(=O)N2CCCC(CCC(=O)N3CCN(c4ccccn4)CC3)C2)c1 (stereo not drawn),-10.8,
CC(C)N(C(=O)CN1CCN(S(=O)(=O)c2ccc(Br)s2)CC1)C(C)C,,23.1 µM (active)

Structure (SMILES),"activity change, negative = cytotoxicity [%]",Potency
COc1ccccc1CCNC(=O)C(=O)NCCC1CCCCN1S(=O)(=O)c1cccs1 (stereo not drawn),-9.95,
Cc1oc(C)c2c(=O)cc(-c3ccc4c(c3)OCO4)cc(OC(=O)c3ccc(Cl)cc3)c12,17.3,
COCc1ccc(C(=O)N2CCc3c([nH]c4ccccc34)C2c2ccccn2)s1 (stereo not drawn),,18.4 µM (active)
CCc1ccc(S(=O)(=O)Nc2cc3c(C(=O)OCc4ccccc4)c(C)oc3c3ccccc23)cc1,0,
O=C(c1c(F)cccc1F)N1CCN(S(=O)(=O)c2ccc3c(c2)OCCO3)CC1,0,
Cc1ccc(F)c(S(=O)(=O)NC(=O)C2(C)CCN2C(=O)c2ccco2)c1 (stereo not drawn),,inactive
Cc1c(NC(=O)COC(=O)/C=C/c2cccc(F)c2)c(=O)n(-c2ccccc2)n1C,6.17,
CS(=O)(=O)N1CCN(c2ccc(C(=O)NC3C4CC5CC(C4)CC3C5)cc2[N+](=O)[O-])CC1 (stereo not drawn),,11.6 µM (active)
COc1ccc(C(=O)OCC(=O)c2ccc(C)c(S(=O)(=O)N3CCOCC3)c2)cc1OC,-25.9,
CCc1ccc(NC(=O)CN2CCSc3ccc(S(=O)(=O)N4CCCC4)cc32)cc1,,7.31 µM (active)
O=C(O)C(=Cc1ccc([N+](=O)[O-])cc1)CCc1ccccc1,2.87,
O=C(CSc1nc(C2CC2)nc2ccccc12)Nc1cccc(O)c1,-5.09,
COc1cccc(C(O)c2ncc(-c3ccc4ccccc4c3)[nH]2)c1 (stereo not drawn),-14.9,
COCCNc1nc(-n2nc(C)cc2C)nc2sc3c(c12)CCCC3,,9.2 µM (active)
CC1=C(C(=O)N2CCOCC2)CC(CC(=O)NCc2cccs2)C(=O)N1CCCN1CCCC1=O (stereo not drawn),-2.21,
COc1ccc(C(=O)N2CCCCC2c2cc(C(=O)Nc3ccccc3)no2)cc1 (stereo not drawn),-4.79,
CC(C)S(=O)(=O)c1csc(NC(=O)Nc2ccc(Cl)cc2)c1Cl,,20.6 µM (active)
CC1CCCN(CC(O)COCc2ccccc2)C1 (stereo not drawn),6.78,
CC(=O)c1ccc(N2CCN(C(=O)c3ccc(Cl)c(S(=O)(=O)NC4CC4)c3)CC2)c(F)c1,6.94,
CCOC(=O)C1CCN(Cc2ccc(-c3ccccc3)cc2)CC1,5.14,
O=C(Nc1ccccc1F)c1ccc(Cn2cc(Br)cn2)cc1,0.173,
CCC1=Nc2cc(C(=O)NCCCN3CCOCC3)ccc2Sc2ccc(Br)cc21,17.4,
CCN1C(=O)[C@@H]2[C@@H]3CN(S(=O)(=O)c4ccccc4C)[C@@H](c4ccc(Cl)cc4)[C@@H]3C(=O)C[C@@H]2C1=O,3.41,
COc1ccc(CNC(=O)c2cc3c(-c4ccccc4F)nn(C)c3s2)c(OC)c1,-2.11,
CCCCS(=O)(=O)c1oc(-c2cccs2)nc1S(=O)(=O)c1ccccc1,-0.671,

Structure (SMILES),"activity change, negative = cytotoxicity [%]",Potency
CN[C@H]1C[C@H]2c3cc(Oc4ccccc4C)ccc3CCN2C(=O)[C@H]1[C@H](C)O,27.8,
CCOC(=O)N1CCc2c(sc3c2C(=O)NC(c2ccccc2F)N3)C1 (stereo not drawn),-0.0929,
Cc1cccc(N2CCN(S(=O)(=O)c3ccc4[nH]c5c(c4c3)CCCCC5)CC2)c1C,-22.5,
CCCCNC(=O)C[C@@H]1C[C@@]2(C(=O)OCC)CCC=C2N(Cc2ccco2)C1=O,18.7,
CC(Nc1ccccc1)c1cccnc1 (stereo not drawn),35.2,
CC1C(=O)N(Cc2cn(CC3CCCCC3)nn2)CCS(=O)(=O)N1Cc1ccc(-c2cccc(N(C)C)c2)cc1 (stereo not drawn),2.2,
COc1ccc(NC(=O)N2CCCC(C(=O)Nc3ccccc3OC)C2)cc1 (stereo not drawn),3.84,
CSc1ncccc1C(=O)N1CCCC(Nc2ccc(F)c(F)c2)C1 (stereo not drawn),0.526,
Cc1ccccc1CSCCNC(=O)c1ccc(N(C)S(=O)(=O)c2ccccc2)cc1,,13 µM (active)
CCOCCCNC(=O)C(NC(=O)CNC(=O)c1ccccc1)c1ccc(C)cc1 (stereo not drawn),0.549,
COc1ccc(CCNC(=O)/C(C#N)=C2\N=C(NC(=O)c3cccs3)c3ccccc32)cc1,,10.3 µM (active)
COc1ccc2[nH]c3c(C)c4cc[n+](C)cc4c(C)c3c2c1,11.5,
Cc1ccc(C(=O)N2c3ncnn3C3(CCCCC3)[C@@H]3CCCC[C@@H]32)cc1,-14.7,
O=C(NN1C(=O)C2C(C1=O)C1C=CC2C12CC2)c1ccccc1Cl (stereo not drawn),13.1,
CCOc1ccc(S(=O)(=O)N2CCN=C2Cc2ccccc2)cc1C,,inactive
CC1(C(=O)NCC2CCOCC2)Cc2c(-c3cccc(C(N)=O)c3)ccnc2O1 (stereo not drawn),3.72,
CCN(CC)CCN(C(=O)c1ccc2c(c1)CCCC2)c1nc2c(OC)cccc2s1,-19.3,
Cc1cc(O)cc(O)c1C(=O)Cc1cnn(-c2ccccc2)c1,,16.4 µM (active)
CCC(=O)N1CCc2cc(Br)c(S(=O)(=O)NCCN3CCCCC3CC)cc21 (stereo not drawn),,10.3 µM (active)
CCOC(=O)c1cnc(SCC(=O)Nc2ccccc2C(=O)OC)nc1N,,2.59 µM (active)
CC1CC(=O)Nc2ccccc2N1S(=O)(=O)c1cccs1 (stereo not drawn),-8.08,
CCCCNC(=O)CSc1nc2ccc(NC(=O)CSc3nnc(N)s3)cc2s1,6.17,
O=C1c2ccccc2C(=O)N1CCCc1nc(-c2ccccc2)no1,,18.4 µM (active)
